Reference: the supplement of paper PMC7801607

Experiments:
CHO = assay: % viability of CHO cells (MTT); higher = less toxic; settings: 48 h
Summary of the method: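 CHO cells seeded at 10^6 cells/well were exposed to compound at 2 or 20 µM for 48 h. Survival, as percent of untreated cells, was measured with the colorimetric tetrazolium (MTT) assay.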

HepG2-A16-CD81 = assay: % inhibition of HepG2 viability (CellTiter-Glo); higher = more toxic; settings: 5 µM
[1] = system: Plasmodium falciparum NF54 stage IV/V gametocytes; assay: % inhibition of gametocyte viability (PrestoBlue); higher = more inhibition; settings: 48 h
Summary of the method: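 Compound was tested at 1 or 5 µM against Stage IV/V NF54 gametocytes plated at 100 µL/well (2% gametocytaemia, 5% haematocrit). After 48 h of stationary, hypoxic incubation at 37 °C, 10 µL PrestoBlue was added for 2 h before reading 612 nm fluorescence from 70 µL of transferred supernatant. Gametocyte viability inhibition, as a percentage, was scaled against vehicle and kill controls from a single run.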

[2] = system: Plasmodium falciparum NF54 asexual blood stage; assay: % inhibition of asexual blood stage proliferation (pLDH); higher = more inhibition; settings: 72 h
Summary of the method: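 In 96-well plates, compound at 2 or 20 µM was added to Plasmodium falciparum NF54 ring-stage cultures (1% haematocrit, 2% parasitaemia). Plates were incubated for 72 h at 37 °C in 4% CO2, 3% O2 and 93% N2, and survival was then read at 620 nm using the parasite lactate dehydrogenase assay. Inhibition of asexual proliferation, expressed as a percentage, was normalised to controls.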

[3] = system: Plasmodium falciparum NF54 stage IV/V gametocytes; assay: % inhibition of gametocyte viability (ATP bioluminescence); higher = more inhibition; settings: 24 h
Summary of the method: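 Density gradients were used to enrich stage IV/V NF54 gametocytes, which were then seeded into 96-well plates at 30,000 per well with compound at 1 or 5 µM. The plates were incubated at 37 °C for 24 h, and ATP was measured with the Promega BacTiter Glo bioluminescence system. Percent inhibition of gametocyte viability was normalised to the plate controls from a single run.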

[4] = system: Plasmodium falciparum NF54 stage IV/V gametocytes; assay: % inhibition of gametocyte viability (luciferase reporter); higher = more inhibition; settings: 48 h
Summary of the method: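 Compound at 1 or 5 µM was added to stage IV/V NF54-Pfs16-GFP-Luc gametocytes (2% gametocytaemia, 2% haematocrit) and incubated stationary and hypoxic at 37 °C for 48 h. A GloMax-Multi+ reader measured luminescence over 10 s integration on 30 µL lysate plus 30 µL Promega luciferin substrate. Percent inhibition values were normalised to controls within a single run.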

[5] = system: Plasmodium berghei ANKA liver stage in HepG2-A16-CD81; assay: % inhibition of liver stage parasite viability (luciferase); higher = more inhibition; settings: 5 µM; 48 h
Description: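 Single-concentration screen of the MMV Pandemic Response Box. P. falciparum NF54 asexual blood stages: pLDH assay, 72 h at 37 °C, 2 and 20 µM, n=2. Stage IV/V gametocytes (NF54): luciferase reporter (NF54-Pfs16-GFP-Luc, 48 h), ATP bioluminescence (24 h) and PrestoBlue (48 h) at 1 and 5 µM, n=1. P. berghei liver stage (luciferase in HepG2-A16-CD81, 48 h post infection) at 5 µM, n=4. All normalised to DMSO and kill controls as % inhibition.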
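Wherever % inhibition of HepG2 viability (CellTiter-Glo) is given: HepG2-A16-CD81 hepatoma cells plated as in the liver-stage assay but without sporozoites, with DMSO wells as negative and 25 µM puromycin as positive control.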

| Compound | % viability of CHO cells (CHO; 2 µM) [%] | % viability of CHO cells (CHO; 20 µM) [%] | % inhibition of HepG2 viability (HepG2-A16-CD81) [%] | % inhibition of gametocyte viability ([1]; 1 µM) [%] | % inhibition of gametocyte viability ([1]; 5 µM) [%] | % inhibition of asexual blood stage proliferation ([2]; 2 µM) [%] | % inhibition of asexual blood stage proliferation ([2]; 20 µM) [%] | % inhibition of gametocyte viability ([3]; 1 µM) [%] | % inhibition of gametocyte viability ([3]; 5 µM) [%] | % inhibition of gametocyte viability ([4]; 1 µM) [%] | % inhibition of gametocyte viability ([4]; 5 µM) [%] | % inhibition of liver stage parasite viability [5] [%] |
| --- | --- | --- | --- | --- | --- | --- | --- | --- | --- | --- | --- | --- |
| O=C(O)CCNC(=O)c1ccccc1 | 112 | 60.6 | -2.32 | < 0 | -0.209 | 25.9 | 15.9 | < 0 | < 0 | < 0 | 6.13 | 16 |
| O=C(CCCC(F)(F)F)N1CCC(c2nc(-c3nccs3)no2)CC1 | 113 | 105 | 8.03 | -0.494 | 2.08 | 7.54 | 19.8 | 0.351 | < 0 | < 0 | 8.02 | -0.37 |
| CC1CCc2c(N3CCC(O)CC3)c(F)cc3c(=O)c(C(=O)O)cn1c23 (stereo not given) | 84.2 | 87.6 | 2.9 | < 0 | 11.7 | 69.7 | 98.8 | < 0 | < 0 | 1.04 | 6.66 | 17.1 |
| COc1cc(C2C3=C(CC(C)(C)CC3=O)Nc3ccccc3N2C(C)=O)ccc1OCc1ccccc1 (stereo not given) | 174 | 58 | 3.3 | < 0 | 13.3 | -1.82 | 14.6 | 3.07 | < 0 | < 0 | < 0 | 25.5 |
| N=c1n(CCN2CCCCC2)c2ccccc2n1CC(O)COc1ccc(Cl)cc1Cl (stereo not given) | 82.7 | -3.8 | 5.14 | 38.8 | 66 | 76.8 | 85.7 | 85.7 | 88.1 | 40.7 | 97 | -0.075 |
| C[C@@H]1O[C@@H]1P(=O)(O)O | 107 | 72.6 | -3.69 | < 0 | 36.1 | -0.28 | 11.5 | < 0 | < 0 | < 0 | 4.89 | -6.92 |
| Cc1nc(Nc2ccc(F)cc2)nc(N2CCc3ccccc3C2C)c1C (stereo not given) | 103 | 69.7 | 8.08 | 2.28 | 4.43 | 49.6 | 73.1 | < 0 | 43.7 | < 0 | < 0 | 52.5 |
| CCOC(=O)Nc1cc(NC(C)CC(C)CN(CC)CC)c2nc(-c3ccccc3)c(-c3ccccc3)nc2n1 (stereo not given) | 94 | 116 | 12.9 | 26.4 | 51.1 | 37.7 | 54.6 | 28 | 75 | < 0 | 51.1 | 55.5 |
| NC(=O)c1ccc(I)c([N+](=O)[O-])c1 | 110 | 112 | 14.3 | 17.8 | 30.4 | 1.16 | 51.2 | < 0 | < 0 | 0.24 | < 0 | 20.9 |
| CC[C@@]1(O)C(=O)OCc2c1cc1n(c2=O)Cc2cc3c(CN(C)C)c(O)ccc3nc2-1 | 88.8 | 67.7 | 35 | 21.5 | 26.1 | 14.3 | 82.3 | 6.83 | < 0 | 1.24 | 5.33 | 60.8 |
| Nc1nc(O)c(Br)c(-c2ccccc2)n1 | 89.3 | 61.8 | 7.28 | < 0 | 16.6 | 6.53 | 33.7 | < 0 | < 0 | 1.49 | 9.71 | 5.43 |
| C=C(C)n1c(=O)n(Cc2ccccc2C)c2ccccc21 | 110 | 56.8 | 3.81 | 4.81 | 0.864 | 16.6 | 48.2 | < 0 | < 0 | < 0 | < 0 | 19.1 |
| COc1ccc(C)cc1NC(=O)c1ccc(S(=O)(=O)N2CCCCC2)cc1 | 128 | 156 | 6.14 | 0.335 | 3.85 | 1.42 | 32.8 | < 0 | < 0 | < 0 | < 0 | – |
| CC1(C)Cc2c(C#N)c(SCCc3ccccc3)nc(N3CCOCC3)c2CO1 | 112 | 112 | -1.4 | 9.17 | 45.1 | 17.3 | 89.2 | < 0 | < 0 | < 0 | 3.41 | 18.8 |
| N#Cc1c(F)c(Cl)c(NCc2ccccc2)c(C#N)c1F | 102 | -2.81 | 2.78 | 20.8 | 49.5 | 56.1 | 95.3 | < 0 | 20.5 | 2.47 | 52.5 | 22.3 |
| Cc1cccc(C)c1C(=O)Nc1nc(-c2ccccn2)cc2ccccc12 | 104 | 17.3 | 32.4 | 13.5 | 53.2 | 79.3 | 104 | 73.4 | 90.8 | < 0 | 68.3 | 73.3 |
| COc1ccc2nc(-c3ccccc3)cc(O)c2c1 | 85.4 | 80.2 | 6.13 | < 0 | 7.99 | 66.9 | 94.3 | 29.5 | 13.5 | < 0 | 8.89 | 78.6 |
| CCc1c(OCC2CCC2)c2cc(F)ccc2[nH]c1=O | 78.6 | 52.7 | -2.38 | 14.3 | 2.83 | 26.9 | 36 | 7.14 | < 0 | < 0 | < 0 | 12.7 |
